Bioassay records: PubChem, National Center for Advancing Translational Sciences (NCATS)
A selection: hits, their analogues and other compounds. The true share with any hit is near 2.4%.
D2 ag-1 = activates the human D2 dopamine receptor | AID 624465 | 360,000 tested, 0.084% active | DiscoveRx PathHunter D2 beta-arrestin, luminescence, 90 min; 100% = 57 uM dopamine signal | activation, % (test concentration not listed) | P14416; in the data active = activation above about 40%
Target sequence (P14416 whole entry, looked up): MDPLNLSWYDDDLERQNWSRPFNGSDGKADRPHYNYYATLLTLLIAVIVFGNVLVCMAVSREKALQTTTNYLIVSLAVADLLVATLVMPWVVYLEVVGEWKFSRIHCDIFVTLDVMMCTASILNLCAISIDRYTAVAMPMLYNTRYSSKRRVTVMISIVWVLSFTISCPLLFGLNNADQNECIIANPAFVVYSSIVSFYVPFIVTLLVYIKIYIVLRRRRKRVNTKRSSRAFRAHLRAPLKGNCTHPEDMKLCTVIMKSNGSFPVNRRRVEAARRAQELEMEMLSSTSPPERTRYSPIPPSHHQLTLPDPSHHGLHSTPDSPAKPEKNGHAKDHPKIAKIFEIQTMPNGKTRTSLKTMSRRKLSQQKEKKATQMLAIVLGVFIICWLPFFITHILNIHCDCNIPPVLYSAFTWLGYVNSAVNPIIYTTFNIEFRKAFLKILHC
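DiscoveRx PathHunter D2 beta-arrestin cells (2,100/well) attached overnight, then compound-stimulated 90 min at 37 C in HBSS/10 mM HEPES/0.1% Tween-20 buffer; beta-galactosidase complementation read by luminescence after 1 h at ambient temperature. Dopamine 57 uM final (EC100) as control.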
D2 PAM-1 = positive allosteric modulators of human D2 dopamine receptor; P14416; DiscoveRx D2 beta-arrestin cells, luminescence, 90 min; 100% = 57 uM dopamine signal; 360,000 tested, 0.23% active; potentiation, % (concentration not given with the values); AID 624464; in the data active = potentiation above about 50%
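D2 cells co-treated with compound plus 50 nM dopamine (EC20) for 90 min at 37 deg C to detect potentiation. Beta-arrestin recruitment was read as enzyme-fragment luminescence after 1 h at ambient temperature. Full response was set by 57 uM dopamine.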
D2 PAM-2 = positively modulates the human D2 dopamine receptor allosterically | P14416 | HEK293 T-REx D2, calcium flux, EC20 dopamine potentiation | potentiation, % at 10 µM | 340,000 tested, 0.34% active | AID 485347;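 active = potentiation over 3 SD above the plate norm, cut at about 30% in these data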
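Calcium flux readout, no-wash dye, 1 read/s. Inducible HEK293 Trex D2 line, overnight 30 C. Compound alone 180 s (agonist flags), then EC20 dopamine, another 180 s to score potentiation.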
D2 antag = antagonists of human D2 dopamine receptor | P14416 | 340,000 tested, 2% active | inhibition, % at 10 µM | HEK293 TREx D2 cells, calcium flux, dopamine EC80; in the data active = inhibition above about 30%; inactive = below that, where a call was filed
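Calcium flux kinetic readout in an inducible HEK293 TREx D2 line plated overnight at 30 C. After 180 s compound exposure, an EC80 dopamine challenge follows with another 180 s kinetic read to detect antagonism.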
D2 ag-2 = agonists of human D2 dopamine receptor; P14416; HEK293 T-REx D2 cells, calcium flux agonist mode; activation, % at 2 µM; 340,000 tested, 0.53% active; AID 485358;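 active = activation over 3 SD above normal in the single-dose calcium agonist read, cut at about 30% in these data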
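Agonism scored from kinetic calcium signal (1 read/sec, 180 s) following compound pin transfer, after a 10 s baseline. Cells: HEK293 Trex line expressing inducible D2 receptor coupled to calcium, dye-loaded after overnight culture at 30 C.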
Numbers stand for hits; – = inactive; · = not tested or not shown.

SMILES | D2 ag-1 | D2 PAM-1 | D2 PAM-2 | D2 antag | D2 ag-2
Cc1cc(C)n(-c2ccc(C(=O)N3CC(C)OC(C)C3)cc2)n1 (stereo not drawn) | – | – | – | 34.4 | –
Cn1cc(-c2nnnn2-c2ccc(Cl)cc2)c(=O)c2ccccc21 | – | – | – | – | –
Cc1cc2c(cc1C)NC(c1c(C)n(C)n(-c3ccccc3)c1=O)C1=C(CC(C)(C)CC1=O)N2 (stereo not drawn) | – | – | – | – | 34
CC1CCN(CCOCCOc2ccccc2-c2ccccc2)CC1 | – | – | – | 56 | –
Cc1cccc(NC(=O)CSc2nnc(CNC(=O)c3c(F)cccc3Cl)o2)c1C | · | · | – | · | –
O=C(CCCOc1ccccc1)Nc1nc2ccccc2[nH]1 | – | – | 69.7 | – | –
Cc1c(NC(=O)c2ccc(C(C)(C)C)cc2)cccc1[N+](=O)[O-] | – | – | – | – | –
c1ccc2c(OCCCN3CCCCCC3)cccc2c1 | – | – | – | 74 | –
COc1ccc(NC(=O)CSc2ccccn2)c([N+](=O)[O-])c1 | – | – | – | 31 | –
COc1ccc(CN2CCN(Cc3ccccc3F)CC2)c(OC)c1 | – | – | – | – | –
COc1ccc([C@@H](NC(=O)OC(C)(C)C)C(=O)OC(C)(C)C)cc1 | – | – | – | – | –
COc1ccc2c(n1)Sc1nc3ccccc3nc1N2 | – | – | – | 49.4 | 92.2
Cn1c(=O)oc2cc(S(=O)(=O)N3CCOCC3)ccc21 | – | – | – | 46 | –
CN(Cc1ccccc1)C(=O)c1csc(COCCO)n1 | – | – | · | · | ·
CN1CCN(c2ncnc3c2ncn3[C@H]2CN(C)C[C@@H](CO)O2)CC1 | – | – | · | · | ·
CCCCCCN1C=CC(=C/C=C(\C#N)C(=O)OCC)C=C1 | – | – | – | – | 43
COc1cccc(CNC(=O)C(C)n2c(=O)cc(-c3ccccc3)c3c(C)nn(C)c32)c1 (stereo not drawn) | · | · | · | · | –
Cc1nn(-c2ccccc2)c(C)c1/C=N/NC(=O)CSc1nnc(-c2ccccc2)n1-c1ccc(Cl)cc1 | – | – | 35 | – | –
CCOc1cc2[nH]c(=O)n(CCCCC(=O)N3CCN(c4cccc(Cl)c4)CC3)c(=O)c2cc1OCC | · | · | – | · | ·
N#CC1=C(N)NC(SCc2ccc(Br)cc2)=C(C#N)C12CCCCC2 | – | – | · | · | ·
Cc1ccc(Cl)cc1N1CCN(C(=O)Cn2ncc3c4ccccc4n(C)c3c2=O)CC1 | · | · | – | · | –
CC1(C)CC(N(Cc2ccco2)C(=O)Cc2ccccc2)CCO1 (stereo not drawn) | – | – | – | – | –
CCCCn1c(CCC(=O)O)ccc1-c1cccs1 | – | – | – | 40 | –
C=CCN(CC=C)CCOc1ccc(C)cc1[N+](=O)[O-] | – | – | – | 38 | –
CN(C)CCN1C(=O)C(=O)/C(=C(/O)c2ccc(OCc3ccccc3)cc2)C1c1ccncc1 (stereo not drawn) | – | – | – | 42 | –
SMILES | D2 ag-1 | D2 PAM-1 | D2 PAM-2 | D2 antag | D2 ag-2
Cn1c(CN2CCCCC2)nc2cc(NS(=O)(=O)c3ccc(F)cc3)ccc21 | – | – | – | 74 | –
CCOC(=O)C1(CCOc2ccccc2)CCN(S(=O)(=O)N(C)C)CC1 | – | – | – | 43 | –
OC(COc1cccc2ccccc12)CN1CCCC1 (stereo not drawn) | – | – | 73 | – | –
O=C(CN1CCN(c2ccccn2)CC1)Nc1nc2ccccc2s1 | – | – | – | – | –
O=C(NCc1ccco1)c1cccc2c1C(=O)c1ccc(N3CCC(N4CCCCC4)CC3)cc1S2(=O)=O | – | – | · | · | ·
COc1ccc(C(CNC(=O)COc2ccc(Cl)c(C)c2)N2CCCCC2)cc1 (stereo not drawn) | – | – | – | 37 | –
Cc1cc(C)cc(OCC(O)CN2CCN(Cc3ccc4c(c3)OCO4)CC2)c1 (stereo not drawn) | – | – | – | – | –
CSc1ncnc2c1ccn2CC(=O)Nc1ccc(C)c(C)c1 | – | – | · | · | ·
C[N+]1(CC(=O)Nc2ccc(F)cc2)CCN(C(=O)c2ccco2)CC1 | – | – | 43.4 | – | –
O=C(NNC(=O)C1CCN(S(=O)(=O)c2cccc(C(F)(F)F)c2)CC1)C1CC1 | – | – | – | – | –
CCn1c(=O)c2ccccc2n(CC(=O)NC2CCCCC2)c1=O | – | – | – | 41.7 | –
